Here are results for 35 compounds from PubChem BioAssay AID1628 (Sanford-Burnham Center for Chemical Genomics, 2009).

The structures appear in SMILES notation. Out of some 190,000 compounds screened, about 930 (0.49%) were called active. This is one part of the list. Entries with a potency or affinity are not part of this list. Unmarked numbers belong to inactive results.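 Rule for the calls: active = z-score of insulin promoter reporter brightness in nuclei below -3 at 5 µM, with at least 500 cells counted; inconclusive = wells with under 500 cells, flagged as toxic or sparse; inactive = the rest.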

A short description of this assay: decrease of insulin promoter-GFP reporter – imaging, high-content screening, mouse beta cells (AID 1628). The conditions noted are these: MIN6 insulin promoter GFP reporter, at 5 µM, stronger effect = lower value.
For the compound `CCOc1cccc2cc(C(N)=O)c(=NCc3ccccc3)oc12`, the z-score was -3.34 (active).

In the case of `Fc1ccc(-c2nnc3ccc(N4CCc5ccccc5C4)nn23)cc1`, the z-score is -3.5 (active).

As for `CCNc1ccc2noc3c2c1C(=O)c1ccccc1-3`, the z-score is 4.91.

Consider `CC1=NN(c2ccccc2)C(=O)C1/C=C1\NC(=S)NC1=O` (stereo not given), for which the z-score was 3.53.

Take `COC(=O)c1cc2occc2n1Cc1c(F)cccc1Cl`: the z-score is 3.08.

As to `COc1ccc(NC(=S)N(CCCN2CCC(C)CC2)Cc2cccs2)cc1`, the z-score is 1.67.

As for `CCOc1ccccc1NC(=O)C1CCN(S(=O)(=O)c2ccc(OC)c(OC)c2)CC1`, the z-score is 0.9.

For the compound `CSC(=Nc1cccc(C)c1)NC#N`, the z-score is -5.35 (active).

For the compound `O=C(CSc1oc(-c2ccco2)nc1S(=O)(=O)c1ccc(F)cc1)NCC1CCCO1` (stereo not given), the z-score was 0.69.

In the case of `O=C1c2cccnc2C(=O)N1Cc1ccco1`, the z-score is 2.51.

Take `CC(NC(=O)/C(C#N)=C1\N=C(NC(=O)c2cccs2)c2ccccc21)c1ccccc1` (stereo not given): the z-score was 3.96.

Turning to `Cc1ccc(NS(=O)(=O)c2ccc(CCC(=O)O)cc2)cc1`, the z-score is 1.37.

Regarding `O=C(C1=NN(c2ccccc2)C2C(=O)N(c3cccc(Cl)c3)C(=O)C12)c1ccccc1` (stereo not given), the z-score is 3.17.

As for `CCC(=O)NC(c1cccs1)c1cc(Cl)c2cccnc2c1O` (stereo not given), the z-score was -4.24 (active).

With `COc1ccc(OC)c(C2C3CN(C(C)C)CC=C3C(C#N)=C(N)C2(C#N)C#N)c1` (stereo not given), the z-score was 17.1.

With `Cc1cccc(Nc2nc(N)nc(CN3CCN(c4ccccc4)CC3)n2)c1`, the z-score is -1.36.

For `O=C1/C(=C/c2ccc(N3CCOCC3)o2)SC(=Nc2ccccc2)N1CCc1c[nH]c2ccccc12`, the z-score was 17.8.

With `O=C(NCCc1ccc(Cl)cc1)c1cccs1`, the z-score was 1.56.

Take `CCCOc1ccc(Cn2cnc3ccccc32)cc1`: the z-score is -5.58 (active).

Consider `COc1ccc(NC(=O)C(=O)NCc2ccncc2)c(OC)c1`, for which the z-score is -4.99 (active).

On to `Cc1cc(C)nc(N(C#N)CC(=O)N2CCC(C(N)=O)CC2)n1`, for which the z-score was 1.53.

As to `COCCNC(=O)Cc1ccc(F)cc1`, the z-score is 3.03.

For `O=S(=O)(NCc1csc(-c2ccccc2)n1)c1ccc(Cl)s1`, the z-score was 0.86.

As for `O=C1/C(=C/c2ccc(N3CCCC3)cc2)NC(=S)N1C1CC1`, the z-score was 12.6.

Turning to `O=c1cc2oc3cc(O)c(O)cc3c(-c3ccccc3O)c-2cc1O`, the z-score was 15.3.

On to `CCOC(=O)c1c(C)nn(Cc2cccc(Cl)c2)c1N`, for which the z-score is -5.31 (active).

On to `COc1cccc(-c2cc3nc4c(c(N5CCC6(CC5)OCCO6)n3n2)CCC4)c1`, for which the z-score was -3.88 (active).

`CCCN1C(=O)/C(=C\C=C2\N(CC)c3ccccc3C2(C)C)SC1=S`: the z-score was 17.2.

For `NCC12CC3CC(C1)CC(CN)(C3)C2`, the z-score was 3.09.

Regarding `O=C(CCl)N(c1ccccc1)C1CCCCC1`, the z-score was -5.83 (active).

`Cc1ccc(Nc2nc(N3CCOCC3)c3ccccc3n2)cc1`: the z-score is -3.61 (active).

In the case of `Cc1cccc(N=CC=C2OC(C)(C)C(C)(C)O2)c1`, the z-score is -4.14 (active).

For the compound `C/C(=N/Nc1nc(-c2ccccc2)cc(-c2ccccc2)n1)c1ccc(N)cc1`, the z-score was -3.67 (active).

For the compound `Cc1cc(C)cc(N=Cc2[nH]c3ccc(Br)c(Cl)c3c2O)c1`, the z-score is 13.9.

In the case of `Cc1cc(C)nc(NS(=O)(=O)c2ccc(NC(=O)c3ccc4c(c3)OCO4)cc2)n1`, the z-score is -0.38.
